# Article PMC12864922, “TDP-43 directly inhibits mRNA accumulation in neurites through modulation of mRNA stability”
# The full ranking holds about 9,900 sequences; the median of “r (bound/input frequency ratio)” is about 0.7, and the highest 2% start at about 6.5. The entries come from a sample that favours the highest values as a whole.
# B1: ENSMUSG00000031028.158|Tub (ssRNA)
# RNA: GGGAGUUCUACAGUCCGACGAUCGCUUCGAUAUCCGCAUGCUAUGCCAGCAUGCCAUGAUCAGUGAGGGCUGUGUGCCAUGCUUAGGGGGAUGGCGCAGGGUGAGGGGAGCAGAGGAUAUUUUAGGGCCACAAGAGCUCAGAGGUAGCGGACCUCUGUGUGGUUCACCAACAGCAAUGCUGAUCCCUGAGUAUAGGGCACAUGUCUCUUGGUUACCUCACUGGUUAAUGGCAGAGUUGAGAACCUCAAAUUCUUUUGUUCCUACUGUUGCCCAGAAACUAGACUCUCUGACCUGCUAGGGUCUCUCUUGCGGUCGCACUAGUGUGGAAUUCUCGGGUGUCAAGG
# B2: ENSMUSG00000031028.505|Tub (ssRNA)
# RNA: GGGAGUUCUACAGUCCGACGAUCGCUUCGAUAUCCGCAUGCUACUGGGAAGACAGGAGUCGGAAGCCAAGGUGUGUGGCAACAGUCUGGAAGAGAGCUUUUGGUAAUCAUACCGUCUUCAGUGACAAGGCAACAAUGCUGUAAAGUGGGUUUGUUUGGUUUUGUUUUUUCUUUCUCUUUUAUGGAAAUGGCAGGUCUAUUUGCCUCAAACGUUAUGUAGAAGUAGUUCUAAGUUUAACAAGCAAUAGAGAUGACUGCUUAGCUAGGAUCUGCAGGGAGCUCUGCUCUGCAAGCACAACACCUGCUCUUGCGGUCGCACUAGUGUGGAAUUCUCGGGUGUCAAGG
# B3: ENSMUSG00000090935.538|Synj2bp|26:32 (ssRNA)
# RNA: GGGAGUUCUACAGUCCGACGAUCGCUUCGAUAUCCGCAUGCUAAAUGGCAAGGAGGAUAAAACACUGUACACACAUGUAUUGUUGAUCUAAAUAAAAAAUAUCAUUGGUAGAAGUUUUACUUUGGUUGAUAAGGAUUCUGAUAACAUUUGGGUCUCCUUAGGAAAGAAACACUUAACUAAAACAUUUAAGUUUUAGGCAAAUACUGUAAUAUUUCACUCUUAGUUAUAUGAAAACUAAAUGAGAUGUUGAGAAUCUAUAUAGAUUAUUCAAAUUUUAUGUUUCUUAUAGACUGACUCAAAUAUCUCUUGCGGUCGCACUAGUGUGGAAUUCUCGGGUGUCAAGG
# B4: ENSMUSG00000061578.246|Ksr2 (ssRNA)
# RNA: GGGAGUUCUACAGUCCGACGAUCGCUUCGAUAUCCGCAUGCUACAGAACCUUCUCACCCCUUUGCAAAGCUCUUGCCGUCUGCACCCGGGACCCCGGGACCCACACAAGUUGUCCCCAUGUGAACAUCCUGCCUCUCCUGGUGACAUCUGUCUCUGGCUCAGCUUCUCUGCCUCUUACAGACAGUUUCCCUGUACAUUUGCUUAUGGCCCUGGGCUCCAGAGUCGCUGAAGACCACUCUCCACAGCAGCUGUAACCCCAUCUAACAAGCCCUGUUCUGGAUAUAUCUCUGUGGCCAGGGCUGGCUCUUGCGGUCGCACUAGUGUGGAAUUCUCGGGUGUCAAGG
# B5: ENSMUSG00000061578.893|Ksr2 (ssRNA)
# RNA: GGGAGUUCUACAGUCCGACGAUCGCUUCGAUAUCCGCAUGCUAGGCCAUCAGGGCCCCAUUCUGAGGUCCUGGGACACUACCCAAACCCUAGCACUCUCCCAGUGACUCUCCUAUGAGUACAUAUGCCAUCCUGCUUCCUUUGUGGCAAAACCCUGGGUCACCCAGAGACAGAUUUCCCAGAAUCCCUGGGCCACUUCUCAAUUCUACCCAUGACAGACAUGUCCCAUCCAUGAGCCCAGAUAGUCAAAGACUUCAGCACAAGGGUGUUUAGAGUAGGCAGUGUGGAAGUAUCAAUAAGGUUACUCUUGCGGUCGCACUAGUGUGGAAUUCUCGGGUGUCAAGG
# B6: ENSMUSG00000061578.293|Ksr2 (ssRNA)
# RNA: GGGAGUUCUACAGUCCGACGAUCGCUUCGAUAUCCGCAUGCUAUAAGCAUCUUAGAGUUUCUCUUUUCUCUUUAAUUGCAUCAGGACCCCUUUGGUCCAUGUACCCCGGUCUCUGUCACAUGCCUUUGUAUCUUGGAGGAAGUAAGAGAGGAGAGAGCCAGGGAGGGCUGAAGCUCUGGGACCCUGAAGUGUCCCCCGGGAACUGGGACUCACUCAUCUUCUCCUGUUUGUAGCUCAAUGACCCAGUGGGUCACAGUUCUAGGCGCUCCAAGGAAGCCAGGGGAGGGGGACUCCUCAGGAAGGCUCUUGCGGUCGCACUAGUGUGGAAUUCUCGGGUGUCAAGG
# B7: ENSMUSG00000042529.251|Kcnj12 (ssRNA)
# RNA: GGGAGUUCUACAGUCCGACGAUCGCUUCGAUAUCCGCAUGCUAAAUUUCUAAUCUAGGAGAUUCCCCUAGGACCCGCUGCAGAGGCAUGGGCUCCUCUGUGGUCCUGGCCAGACCUCUGCCCCCAAAUCUCACUGACUGUUCUAGCCUUGGCCUUGGGGCCUAAGGGUGCAUUCAGCCUGGGUGUGCUUACCUGCCACUCACCUCUCUAUCUAGUUGUCGAGUCUAGGGAAGGGCAGAGGGUGGGUCCUGGCCACUGGGUGCCACUGUGGGAGCCGGGGCACCUGUCAUUCUUUCUGAGUAGGCUCUUGCGGUCGCACUAGUGUGGAAUUCUCGGGUGUCAAGG
# B8: ENSMUSG00000031028.344|Tub (ssRNA)
# RNA: GGGAGUUCUACAGUCCGACGAUCGCUUCGAUAUCCGCAUGCUAGGUUGACAAGUUUAAGGUUGAACAGGCUGAUUUCUGGAAUCUCAUGAGUGGAGGGGACCCUGGUGGUUAAGAGCGGAACUGGAAGCACAAUGGAAAACUCUUGGACUCUGCUCUCUGCUUUACCACACACAAAAAAGAGGGUUCUUGGCUAUUUGAAUAUAAAGUUGGUAGCACCAGGAAAUAGGCUGAACUUUGUAGCCCACUGUGGAAAGGAGCAGCCUCAGCACAAACCCCUCUGUCGGGCCCUGAGUGACAAGACCCUCUUGCGGUCGCACUAGUGUGGAAUUCUCGGGUGUCAAGG
# B9: ENSMUSG00000058297.294|Spock2 (ssRNA)
# RNA: GGGAGUUCUACAGUCCGACGAUCGCUUCGAUAUCCGCAUGCUAAGAGAGAAUGAGAGAGAAUGAGAGAGAGAAUACCCGAGGGCCACCCUGAUGCCCAGGAAGAGUGAGGGCAGCCCCCUGUGUGGUGGAAGAGGCUGGGCAGCUAGCUACUGGGGACCUUGUGCUGAGGCUUCCAGGACAAAGCCCCAGUCUGGCUCUCCCCCAGCCUCUCAGGGGCACUGGCUGGUCACAUCCACUGAGUAUUGAUCGGUUGGACUUUAGGGAAGAGCCUCCUCCUUCCCAUUCCUUUCUGCCACCCUGGACUCUUGCGGUCGCACUAGUGUGGAAUUCUCGGGUGUCAAGG
# B10: ENSMUSG00000058297.296|Spock2 (ssRNA)
# RNA: GGGAGUUCUACAGUCCGACGAUCGCUUCGAUAUCCGCAUGCUAAGAGAAUGAGAGAGAGAAUACCCGAGGGCCACCCUGAUGCCCAGGAAGAGUGAGGGCAGCCCCCUGUGUGGUGGAAGAGGCUGGGCAGCUAGCUACUGGGGACCUUGUGCUGAGGCUUCCAGGACAAAGCCCCAGUCUGGCUCUCCCCCAGCCUCUCAGGGGCACUGGCUGGUCACAUCCACUGAGUAUUGAUCGGUUGGACUUUAGGGAAGAGCCUCCUCCUUCCCAUUCCUUUCUGCCACCCUGGAAUGGCCACCUUACUCUUGCGGUCGCACUAGUGUGGAAUUCUCGGGUGUCAAGG
# B11: ENSMUSG00000058297.295|Spock2 (ssRNA)
# RNA: GGGAGUUCUACAGUCCGACGAUCGCUUCGAUAUCCGCAUGCUAAAUGAGAGAGAAUGAGAGAGAGAAUACCCGAGGGCCACCCUGAUGCCCAGGAAGAGUGAGGGCAGCCCCCUGUGUGGUGGAAGAGGCUGGGCAGCUAGCUACUGGGGACCUUGUGCUGAGGCUUCCAGGACAAAGCCCCAGUCUGGCUCUCCCCCAGCCUCUCAGGGGCACUGGCUGGUCACAUCCACUGAGUAUUGAUCGGUUGGACUUUAGGGAAGAGCCUCCUCCUUCCCAUUCCUUUCUGCCACCCUGGAAUGGCCCUCUUGCGGUCGCACUAGUGUGGAAUUCUCGGGUGUCAAGG
# Molecular target: TDP-43 (Homo sapiens, UniProt Q13148 1-414)
# Sequence (Q13148 whole entry): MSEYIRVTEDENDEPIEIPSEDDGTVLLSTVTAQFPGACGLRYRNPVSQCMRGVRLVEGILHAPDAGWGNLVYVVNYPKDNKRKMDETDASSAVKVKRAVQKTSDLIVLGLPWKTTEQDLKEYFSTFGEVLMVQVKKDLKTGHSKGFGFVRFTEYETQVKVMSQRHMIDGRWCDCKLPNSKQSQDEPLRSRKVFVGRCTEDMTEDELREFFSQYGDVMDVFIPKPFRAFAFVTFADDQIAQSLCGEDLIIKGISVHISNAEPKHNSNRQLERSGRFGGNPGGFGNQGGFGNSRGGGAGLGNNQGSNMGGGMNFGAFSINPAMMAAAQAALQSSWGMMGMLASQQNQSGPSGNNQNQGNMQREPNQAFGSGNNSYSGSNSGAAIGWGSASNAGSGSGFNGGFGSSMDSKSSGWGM
# Assay: RNA Bind-n-Seq with designed 260-mer pool; 25 mM Tris-HCl, 150 mM KCl, 3 mM MgCl2, BSA (printed 500 mg/mL), 20 units/mL SUPERase IN; pH not stated; 500 nM RNA pool, 1 h, 4 C; TDP-43 5, 50, 500 nM; high values mean tight binding
# Conditions: protein: recombinant; tags: SBP (GST cleaved off with PreScission; pGEX-GST-SBP)
# How it was run: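 Streptavidin beads captured recombinant SBP-tagged TDP-43 at 5, 50 or 500 nM, and the beads were incubated for 1 h at 4 °C with 500 nM of an in vitro-transcribed pool of 260-nt 3′ UTR oligos in 25 mM Tris-HCl, 150 mM KCl, 3 mM MgCl2, BSA and SUPERase IN. After washing, bound RNA was eluted with biotin, reverse transcribed, PCR-amplified and sequenced. Binding is reported as R, the mapped-read-normalized abundance of each oligo in the bound sample divided by its abundance in the input. Two independent protein batches served as duplicates.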
row,Binder,binding signal
1,B1,0.506 R (bound/input frequency ratio)
2,B2,0.58 R (bound/input frequency ratio)
3,B3,0.0361 R (bound/input frequency ratio)
4,B4,0.544 R (bound/input frequency ratio)
5,B5,0.438 R (bound/input frequency ratio)
6,B6,0.535 R (bound/input frequency ratio)
7,B7,0.996 R (bound/input frequency ratio)
8,B8,0.993 R (bound/input frequency ratio)
9,B9,2.14 R (bound/input frequency ratio)
10,B10,9.19 R (bound/input frequency ratio)
11,B11,3.63 R (bound/input frequency ratio)
